Results reported in article PMC7819943, “Rice protein-binding microarrays: a tool to detect cis-acting elements near promoter regions in rice”.
Whole data set: some 68,000 sequences, median “fluorescence intensity (a.u.)” near 9,100, cut for the highest 2% near 16,000. The sample as a whole holds a higher share of the highest values than the screen did.

Target: OsWRKY34 (Oryza sativa, UniProt Q0JBA9 1-250)
Assay: protein-binding microarray (RPBM); PBS, 2% BSA, 51.3 ng/ul salmon testes DNA, 50 uM zinc acetate, 200 nM TF, 25 C, 1 h; high values mean tight binding
Settings: protein: recombinant; tags: N-terminal polyhistidine and DsRed monomer fusion (pET32a); label: CyDye5-dUTP incorporated in the synthesized complementary strand; 3' TTTTT single-stranded linker to array surface; dsDNA, one strand shown
In short: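 Ni–NTA purification followed expression in E. coli BL21-CodonPlus of transcription factors fused N-terminally to a polyhistidine tag and DsRed. At 200 nM in PBS with 2% BSA, salmon testes DNA and 50 µM zinc acetate, the protein was incubated for 1 h at 25 °C with a custom Agilent array that had been primer-extended with Cy5-dUTP and blocked with 2% BSA. After washing, the array was read on an Axon 4000B scanner. The binding signal is per-feature fluorescence intensity in arbitrary units.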

Sequence of OsWRKY34 (Q0JBA9 entry or part of it): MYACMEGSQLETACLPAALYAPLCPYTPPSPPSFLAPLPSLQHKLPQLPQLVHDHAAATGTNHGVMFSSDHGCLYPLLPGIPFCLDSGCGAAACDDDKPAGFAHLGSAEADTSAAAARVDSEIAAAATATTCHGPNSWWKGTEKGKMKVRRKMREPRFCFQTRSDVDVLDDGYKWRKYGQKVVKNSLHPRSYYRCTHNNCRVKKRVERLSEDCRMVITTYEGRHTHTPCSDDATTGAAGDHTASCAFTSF

Sequence	binding signal
CGCGCCATCTCCATGTCATCGTCGTCGTCTGTGTCCCCTTCGGAGTCACCTAGTGCAG	10700 fluorescence intensity (a.u.)
TATGCTTCATCTGTTCTTCTACATTGTTATCTACTATCTGCGGAGTCACCTAGTGCAG	10100 fluorescence intensity (a.u.)
ATGTATGACGCTGTTGACTTTGTAACCAATATTTGACCATCGGAGTCACCTAGTGCAG	13400 fluorescence intensity (a.u.)
GGAGATCCTGAGGCAGCGGGGAGAGGGGAGGTGGGCGATGCGGAGTCACCTAGTGCAG	10500 fluorescence intensity (a.u.)
TATCTTGCCTAGCATATTGTCCGTGCGTTATTGCGATTTTCGGAGTCACCTAGTGCAG	10500 fluorescence intensity (a.u.)
TATCGTGCTTCCATGTGCACAGATCGATCAAACTCGCATGCGGAGTCACCTAGTGCAG	9270 fluorescence intensity (a.u.)
TTCAAAATATTTGACACCGTTGACTTTTTAGTACGTGTTTCGGAGTCACCTAGTGCAG	18200 fluorescence intensity (a.u.)
CGTTCGCGTTTCGGTTTGACCGCGCGTCTCGCCTAGATTTCGGAGTCACCTAGTGCAG	8650 fluorescence intensity (a.u.)
AGGCAGGGTGGGTGGGTGGTGGGCTTGCTCGCTCCGCGTCCGGAGTCACCTAGTGCAG	19700 fluorescence intensity (a.u.)
GCTGTTTGACTTTTTCTTAATTAAGCTTCTTTATGTTTGACGGAGTCACCTAGTGCAG	19700 fluorescence intensity (a.u.)
TTGTCATCCTCGCCACCTCATTCTTTCTTTCTTTCATCTCCGGAGTCACCTAGTGCAG	12900 fluorescence intensity (a.u.)
CTTCCTTTTCTCTTCTTCTTCTTCTTCTTTTGCGTGGGGACGGAGTCACCTAGTGCAG	9650 fluorescence intensity (a.u.)
ACTTTTTAAATATGTTTGACCGTTCGTCTTATTCAAAAACCGGAGTCACCTAGTGCAG	9990 fluorescence intensity (a.u.)
CTGCCTCGCTGCCGCCTGCCGTCTCCCCGGGCCCATCTTTCGGAGTCACCTAGTGCAG	8210 fluorescence intensity (a.u.)
GCGGGGTGCGAGTGGATGGGTGGGCGTAGCGCGTGTCGTGCGGAGTCACCTAGTGCAG	10400 fluorescence intensity (a.u.)
GGGGCTGCTTGGGCTTGTGTTGTTTTTTTGGCAGATGCATCGGAGTCACCTAGTGCAG	19100 fluorescence intensity (a.u.)
GCTCCGTCTTCCTGCTCCAGCCGCTCGCCATAGCCCACTGCGGAGTCACCTAGTGCAG	11100 fluorescence intensity (a.u.)
TCTTCTTTTGTTGTCTTCTGCTATCCAATCTCTTGTCAAACGGAGTCACCTAGTGCAG	10500 fluorescence intensity (a.u.)
TGCACCGCGCGCAGGGTAGGGTGGGCGTCCTTGCCATTGTCGGAGTCACCTAGTGCAG	8740 fluorescence intensity (a.u.)
CGACGAGCGAGAGGTAGGTGAGAGAGAGACGGGCGGCGAACGGAGTCACCTAGTGCAG	65100 fluorescence intensity (a.u.)
CATATACTCTATCCGTTTCTAAATATTTGACGCCGTTGACCGGAGTCACCTAGTGCAG	16200 fluorescence intensity (a.u.)

Sequence	binding signal
AGCTTCTTTTTCTGTGATAGCAATACTGCCTCGAGGAGGACGGAGTCACCTAGTGCAG	8950 fluorescence intensity (a.u.)
TTTTCTATTTCCCACTACTTTTCGTCATTTTTCTAATATTCGGAGTCACCTAGTGCAG	18100 fluorescence intensity (a.u.)
CCACCAATCCACCACCGCCACGCCACTTCACCCTTGTTTTCGGAGTCACCTAGTGCAG	9810 fluorescence intensity (a.u.)
CGCTTCCTCGCCGCGCGCGCGCCCGCCATCTCCTCGCCTCCGGAGTCACCTAGTGCAG	9350 fluorescence intensity (a.u.)
CACTCCTGCTGCCGTCCAGTTGCAATTGCGTTTTCTCCTTCGGAGTCACCTAGTGCAG	16700 fluorescence intensity (a.u.)
ATCTTTTTGTTGTCTTTGAATTCAGTCTGTTTTTCTCATTCGGAGTCACCTAGTGCAG	17900 fluorescence intensity (a.u.)
TTGGGTTGGGTTGGTGAGGTGGGGAGATGGTTTGGTGAGGCGGAGTCACCTAGTGCAG	17300 fluorescence intensity (a.u.)
CAGCGGAGAGCGGCGGCGGCGAGTAGGATGGGGTTTGATTCGGAGTCACCTAGTGCAG	8380 fluorescence intensity (a.u.)
GGAGGAGAGAGGGGTGGGGTTTGTGGTGTCGTCGTCCATGCGGAGTCACCTAGTGCAG	11700 fluorescence intensity (a.u.)
AAACAATCCGACGGCCCGTATTCCGTGGTCCACGGCCACGCGGAGTCACCTAGTGCAG	9020 fluorescence intensity (a.u.)
CTCGAGCGGCGGTGGGGATGGGGATGGGGCGGCGGCGACGCGGAGTCACCTAGTGCAG	17000 fluorescence intensity (a.u.)
TTTAGATTTATTTTTTGTGACATAGGGAGTACTTTTTTTTCGGAGTCACCTAGTGCAG	9200 fluorescence intensity (a.u.)
TGTGCCTCCGGATTTGACCTTTCCTCGAACCTTCTTCTTCCGGAGTCACCTAGTGCAG	13300 fluorescence intensity (a.u.)
TAGACTTTTTCTCACATGTTTGACCATTCGTCTTATTCAACGGAGTCACCTAGTGCAG	11700 fluorescence intensity (a.u.)
TCCCGTACGCCTCTACTACCTCTTTTACCTGCGTGCCTTCCGGAGTCACCTAGTGCAG	11100 fluorescence intensity (a.u.)
GGCGTTGGTCACCTCCCGTGAGTCGTCCTCTATTCCTCTTCGGAGTCACCTAGTGCAG	11100 fluorescence intensity (a.u.)
CAAAACAGCCGCGTTTTGGCTCACTAGTCACTTGTTTGACCGGAGTCACCTAGTGCAG	9710 fluorescence intensity (a.u.)
AGTGGATGAGTTTGAGTTTTAGGATTTAGTGGGGTATTATCGGAGTCACCTAGTGCAG	15100 fluorescence intensity (a.u.)
TGTCTTTATTAAGTGCAAATGTATTTGGATTCCAACCCTTCGGAGTCACCTAGTGCAG	8180 fluorescence intensity (a.u.)
CTGTCTTCACCGTGCCGCTCCTTTCCTTCCATTTCATCTCCGGAGTCACCTAGTGCAG	8440 fluorescence intensity (a.u.)
AATATGTGGGTGATTTGTTGTAATGGAGTATGTGGTGGAGCGGAGTCACCTAGTGCAG	10000 fluorescence intensity (a.u.)

Sequence	binding signal
GTTCTCGTCGTTCGTGTTCTTCTGCTTCGGTTTCGTGGTGCGGAGTCACCTAGTGCAG	11900 fluorescence intensity (a.u.)
ACTTGATTTACGAACAGACATTTTTTATTTTTCTACACCACGGAGTCACCTAGTGCAG	9230 fluorescence intensity (a.u.)
CGACGGGCGGGTGTGGGGATTCGCGGCCTTGAGGGTTCGTCGGAGTCACCTAGTGCAG	9660 fluorescence intensity (a.u.)
ATCTCCCGCGGTTTCGATTTGGGTTTATTTGGGCGGTGGGCGGAGTCACCTAGTGCAG	18800 fluorescence intensity (a.u.)
CCGAATCCGGCCACCCCGCCGCCTCCACGCGCATCACCGCCGGAGTCACCTAGTGCAG	11100 fluorescence intensity (a.u.)
ATTCGAGATCAGCTTTCTCTTCTATTTTGCTACTAGTTCTCGGAGTCACCTAGTGCAG	13000 fluorescence intensity (a.u.)
TTTCTTGATTAGGGTTTGAATTCATATTACTAACTTTCCTCGGAGTCACCTAGTGCAG	8450 fluorescence intensity (a.u.)
AAATCTGTAGCCCGCTGCTTTTCTCTCTCCTTATTTATCTCGGAGTCACCTAGTGCAG	11200 fluorescence intensity (a.u.)
TTCCTTTTGTGTTGTTTCCCTTTCAGTTTCATCTTTTGCTCGGAGTCACCTAGTGCAG	8110 fluorescence intensity (a.u.)
GTTGGTGGTGGTGGTGGAGGAGGCGGTGGTGGGATCGATGCGGAGTCACCTAGTGCAG	23900 fluorescence intensity (a.u.)
CTTATTTCAAATGTGTGGGTATACATATGTGCACATATATCGGAGTCACCTAGTGCAG	8440 fluorescence intensity (a.u.)
AGGCTTCCAATCTTGTGCTAATCTGCTGGTGAAGTATATGCGGAGTCACCTAGTGCAG	8480 fluorescence intensity (a.u.)
GATGTCTCTCTTTTTTTTTTTGGTTTGGGTTGTCACTTTTCGGAGTCACCTAGTGCAG	9400 fluorescence intensity (a.u.)
TGTTTGACTTTTTTCTTGGTTAAAATTCTTTAAATTTGATCGGAGTCACCTAGTGCAG	18900 fluorescence intensity (a.u.)
TAGGTGGTGTTTGGTTTATGGATCAGGTGGGTTGGGTTGGCGGAGTCACCTAGTGCAG	8740 fluorescence intensity (a.u.)
ATTTTAATATTTGACGCCGTTGACTTTTTGTATGTTTGACCGGAGTCACCTAGTGCAG	42500 fluorescence intensity (a.u.)
ACACATATTTATTTTCTCCACTACCACAGAAGGAACTTTTCGGAGTCACCTAGTGCAG	9140 fluorescence intensity (a.u.)
GGGTTCACCACCAAACTCGCCACCTATAAACGCTCCTCGCCGGAGTCACCTAGTGCAG	9030 fluorescence intensity (a.u.)
AGAGGTTTGGGGTTGGTTCATCTCGCGGGCTTGGGCGGCGCGGAGTCACCTAGTGCAG	14400 fluorescence intensity (a.u.)
